Legend:
Experiment in all cases: thermal shift delta Tm vs DMSO control; higher = stronger stabilization (binding)
Details in all cases: 12.5 µM; protein concentration 2 µM
LOC_OS01G01410-cb001 = system: LOC_OS01G01410-cb001
How it was run: (§1)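 Purified, E. coli-expressed rice kinase domain constructs were tested by differential scanning fluorimetry in 96-well plates: 19.5 μl of 2 μM kinase in 100 mM potassium phosphate pH 7.5, 150 mM NaCl, 10% glycerol, 5 × SYPRO Orange, plus compound in DMSO. Fluorescence was read from 25°C to 95°C at 0.05°C/s. Melting temperatures came from Boltzmann fits, and the shift is the triplicate mean relative to protein with DMSO alone.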

LOC_OS01G02750-cb003 = system: LOC_OS01G02750-cb003
How it was run: as §1

LOC_OS01G10900-cb004 = system: LOC_OS01G10900-cb004
How it was run: as §1

LOC_OS01G13800-cb001 = system: LOC_OS01G13800-cb001
How it was run: as §1

LOC_OS01G14860-cb001 = system: LOC_OS01G14860-cb001
How it was run: as §1

LOC_OS01G21960-cb002 = system: LOC_OS01G21960-cb002
How it was run: as §1

LOC_OS01G39600-cb002 = system: LOC_OS01G39600-cb002
How it was run: as §1

LOC_OS01G48390-cb002 = system: LOC_OS01G48390-cb002
How it was run: as §1

LOC_OS01G51400-cb002 = system: LOC_OS01G51400-cb002
How it was run: as §1

LOC_OS01G52050-cb004 = system: T1, LOC_OS01G52050-cb004
T1 sequence (whole entry): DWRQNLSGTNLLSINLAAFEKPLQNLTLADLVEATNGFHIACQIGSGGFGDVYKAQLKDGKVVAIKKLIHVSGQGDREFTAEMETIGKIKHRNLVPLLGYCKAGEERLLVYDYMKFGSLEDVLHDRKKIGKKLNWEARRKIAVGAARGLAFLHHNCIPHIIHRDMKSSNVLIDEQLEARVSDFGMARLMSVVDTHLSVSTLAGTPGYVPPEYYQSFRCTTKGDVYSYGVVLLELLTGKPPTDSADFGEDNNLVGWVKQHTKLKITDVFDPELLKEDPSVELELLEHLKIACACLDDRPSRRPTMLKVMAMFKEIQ
How it was run: as §1

LOC_OS01G57100-cb003 = system: LOC_OS01G57100-cb003
How it was run: as §1

LOC_OS01G60330-cb001 = system: LOC_OS01G60330-cb001
How it was run: as §1

LOC_OS01G60700-cb002 = system: LOC_OS01G60700-cb002
How it was run: as §1

LOC_OS01G63280-cb003 = system: LOC_OS01G63280-cb003
How it was run: as §1

LOC_OS01G67340-cb003 = system: LOC_OS01G67340-cb003
How it was run: as §1

LOC_OS01G70970-cb002 = system: LOC_OS01G70970-cb002
How it was run: as §1

LOC_OS02G07810-cb001 = system: LOC_OS02G07810-cb001
How it was run: as §1

LOC_OS02G08530-cb003 = system: LOC_OS02G08530-cb003
How it was run: as §1

LOC_OS02G14120-cb001 = system: LOC_OS02G14120-cb001
How it was run: as §1

LOC_OS02G17970-cb001 = system: LOC_OS02G17970-cb001
How it was run: as §1

| Structure (SMILES) | thermal shift delta Tm (LOC_OS01G01410-cb001) [°C] | thermal shift delta Tm (LOC_OS01G02750-cb003) [°C] | thermal shift delta Tm (LOC_OS01G10900-cb004) [°C] | thermal shift delta Tm (LOC_OS01G13800-cb001) [°C] | thermal shift delta Tm (LOC_OS01G14860-cb001) [°C] | thermal shift delta Tm (LOC_OS01G21960-cb002) [°C] | thermal shift delta Tm (LOC_OS01G39600-cb002) [°C] | thermal shift delta Tm (LOC_OS01G48390-cb002) [°C] | thermal shift delta Tm (LOC_OS01G51400-cb002) [°C] | thermal shift delta Tm (LOC_OS01G52050-cb004) [°C] | thermal shift delta Tm (LOC_OS01G57100-cb003) [°C] | thermal shift delta Tm (LOC_OS01G60330-cb001) [°C] | thermal shift delta Tm (LOC_OS01G60700-cb002) [°C] | thermal shift delta Tm (LOC_OS01G63280-cb003) [°C] | thermal shift delta Tm (LOC_OS01G67340-cb003) [°C] | thermal shift delta Tm (LOC_OS01G70970-cb002) [°C] | thermal shift delta Tm (LOC_OS02G07810-cb001) [°C] | thermal shift delta Tm (LOC_OS02G08530-cb003) [°C] | thermal shift delta Tm (LOC_OS02G14120-cb001) [°C] | thermal shift delta Tm (LOC_OS02G17970-cb001) [°C] |
| --- | --- | --- | --- | --- | --- | --- | --- | --- | --- | --- | --- | --- | --- | --- | --- | --- | --- | --- | --- | --- |
| CCCCCCCCCCCCc1ccc(S(=O)(=O)Nc2nncs2)cc1 | 0.38 | 0.24 | 0.46 | 0.29 | 0.62 | 1.26 | 0.44 | 0.62 | -0.04 | 1.1 | 2.08 | 0.81 | 0.86 | 0.54 | -1.07 | 0.27 | 1.33 | 0.91 | -0.22 | 0.86 |
| COc1cc2/c(=N/c3ccc(Br)cc3F)nc[nH]c2cc1OCC1CCN(C)CC1 [Vandetanib (ZD6474)] | 1.05 | -0.06 | 0.86 | -0.25 | 0.15 | 0.02 | 0.47 | 1.67 | 0.15 | 1.36 | 0.28 | 0.67 | 1.17 | 0.47 | 1.64 | 0.33 | 0.65 | 2.65 | 10.4 | 0.76 |
| O=C(Nc1cccc(C(F)(F)F)c1)c1cccc2cc(Oc3cc(CO)ncn3)ccc12 | 0.74 | 0.11 | 0.77 | 0.56 | 0.71 | 0.94 | -0.03 | 0.4 | 0.1 | 0.38 | 1.09 | 0.76 | 1.22 | 2.3 | 0.38 | 0.5 | 0.69 | 0.95 | 0.55 | 1.28 |
| COc1cc2nccc(Oc3ccc(NC(=O)C4(C(=O)Nc5ccc(F)cc5)CC4)cc3)c2cc1OC | 1.63 | 0.81 | 0.73 | 0.78 | 1.07 | 0.93 | 1.5 | 6.38 | 0.3 | 2.44 | 1.05 | 2.17 | 1.12 | 1.29 | 0.96 | 1.37 | 1.4 | 1.21 | 5.23 | 0.76 |
| CN1CCN(c2ccc3nc(-c4c(N)c5c(F)cccc5[nH]c4=O)[nH]c3c2)CC1 [Dovitinib (TKI-258, CHIR-258)] | 6.03 | 2.05 | 2.59 | -0.2 | 0.79 | 2.56 | 2.01 | 1.63 | 0.56 | 3.72 | -0.17 | 10.3 | 1.43 | 0.59 | 2.72 | 3.99 | 0.53 | 2.72 | 4.01 | -0.27 |
| O=c1cc(-c2cccc3c2Sc2ccccc2S3)oc(N2CCOCC2)c1 | 0.6 | -5.37 | 1.94 | 0.13 | 2.44 | 0.44 | 0.29 | 2.17 | -0.12 | -0.44 | 0.21 | 1.07 | 0.76 | 0.32 | -0.52 | -0.34 | 0.78 | 0.47 | 0.45 | 0.59 |
| CO[C@@H](C)Cn1c(=O)n(C)c2cnc3ccc(-c4cncc(C(C)(C)O)c4)cc3c21 | 0.7 | 1.17 | 0.3 | 0.76 | 0.77 | 0.72 | 0.26 | 0.5 | 0.38 | 1.9 | 1.94 | 0.57 | 1.37 | 0.84 | 0.62 | 0.44 | 0.65 | 1.76 | 2.83 | 0.61 |
| COc1cc(Nc2ncc(F)c(Nc3ccc4c(n3)N(COP(=O)(O)O)C(=O)C(C)(C)O4)n2)cc(OC)c1OC [Fostamatinib (R788)] | 1.98 | -0.16 | 0.33 | -0.55 | 4.38 | 3.63 | 9.1 | 0.22 | 0.49 | 6.23 | 4.42 | 6.53 | 0.92 | 0.09 | 1.18 | 3.04 | 0.54 | 3.76 | 11 | 0.23 |
| C=CC(=O)N[C@H]1CCOC[C@H]1Nc1ncc2cc(-c3c(Cl)c(OC)cc(OC)c3Cl)ccc2n1 | 0.19 | -0.27 | 2.28 | -0.14 | 0.4 | 0.24 | -0.48 | 0.49 | -0.01 | 1.84 | 2.49 | -0.43 | -0.29 | -0.43 | -0.17 | -0.04 | -1.01 | 0.62 | 0.55 | -0.41 |
| Cn1ncc(Cl)c1-c1cc(C(=O)N[C@H](CN)Cc2cccc(F)c2)sc1Cl | 0.78 | 2.36 | 0.19 | -0.25 | 0.67 | 0.59 | -0.1 | 0.28 | 0.18 | 0.5 | 0.79 | 0.75 | 0.77 | 0.1 | 0.54 | 0.15 | 0.41 | 0.69 | 1.31 | 0.56 |
| O=C1NC(=O)C(c2cnc3ccccn23)=C1c1cn2c3c(cc(F)cc13)CN(C(=O)N1CCCCC1)CC2 | 0.36 | 0.62 | 0.19 | 0.44 | 4.55 | 2.13 | 5.95 | 0.1 | 0.37 | 0.22 | 1.16 | 3.68 | 2.25 | 0.82 | 0.19 | 0.64 | 1.59 | 1.8 | 0.04 | 2.16 |
| CCc1cncnc1N1CCN(Cc2nc3ccc(C(F)(F)F)cc3[nH]2)CC1 | 0.68 | 1.15 | 0.36 | 0.07 | 0.3 | 0.83 | -0.18 | 0.61 | 0.42 | 0.17 | 1.5 | 0.04 | 0.72 | 0.19 | -0.58 | 0.14 | 0.73 | 0.49 | -0.72 | 0.34 |
| O=C(NCc1ccccc1)c1csc(Nc2ccncn2)n1 [Thiazovivin] | 0.06 | 1.66 | 2.94 | 1.01 | 3.98 | 2.52 | 0.44 | 0.4 | 0.24 | 2.17 | 1.74 | 1.17 | 0.63 | 0.81 | 0.47 | 0.09 | 1.58 | 0.69 | 0.71 | 1.26 |

From the supplement of paper PMC9694430
